A selection: hits, their analogues and other compounds. The true share with any hit is near 9%.
JMJD2A Tudor inh = qHTS Assay for Inhibitors of JMJD2A-Tudor Domain. actives 4.4% (n = 390,000). AlphaScreen JMJD2A-Tudor / H3K4me3 peptide binding. Potency, µM (doses to about 114 µM), for inactives: at the top dose activity change, negative = inhibition, actives largely listed as inhibitors. AID 504339, 2011. Lysine-specific demethylase 4A (Homo sapiens), O75164; further: on the % scale 0 is the no-effect control and ±100 the full control effect; nearly all actives have a fitted effect of over 50% in size
12-LOX inh = Primary qHTS assay for inhibitors of human arachidonate 12S-lipoxygenase (ALOX12): Round 2; Polyunsaturated fatty acid lipoxygenase ALOX12 (Homo sapiens), P18054; purified 12hLO, xylenol orange hydroperoxide absorbance; Potency, µM (highest dose often 108 µM), for inactives: at the highest dose activity change, negative = inhibition, actives largely listed as inhibitors; actives 1.1% (n = 580,000); further: on the % scale 0 is the no-effect control and ±100 the full control effect
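Hydroperoxide product was detected by ferrous iron/xylenol orange as the 573 to 405 nm absorbance ratio. Arachidonic acid at 40 uM (final) was turned over for 30 min at room temperature by 150 nM human 12hLO, pH 7.0 Hepes buffer, after 15 min compound preincubation.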
BAZ2B inh = qHTS Assay for Inhibitors of BAZ2B; Potency, µM (highest dose often 114 µM), without a hit: top-dose activity change, negative = inhibition, usual class: inhibitors; AlphaScreen BAZ2B-H3K14Ac peptide displacement; actives 4.4% (n = 360,000); further: on the % scale 0 is the no-effect control and ±100 the full control effect; nearly all actives have a fitted effect of over 60% in size
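In this displacement format the biotinylated H3(5-23) peptide acetylated at Lys14 serves as ligand at 50 nM, with BAZ2B at 50 nM in PBS pH 7.4 containing 0.01% Tween-20. Donor and acceptor beads are 10 ug/mL final.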
HP1b binding inh = HTS for Inhibitors of HP1-beta Chromodomain Interactions with Methylated Histone Tails; AlphaScreen HP1-beta / biotin-H3K9me3 peptide binding; Potency, µM (doses to about 114 µM), for the others: at the highest dose activity change, negative = inhibition, hits mostly inhibitors; actives 0.56% (n = 390,000); AID 540317, 2011; further: nearly all actives have a fitted effect of over 70% in size
Target sequence (P83916 whole entry, looked up): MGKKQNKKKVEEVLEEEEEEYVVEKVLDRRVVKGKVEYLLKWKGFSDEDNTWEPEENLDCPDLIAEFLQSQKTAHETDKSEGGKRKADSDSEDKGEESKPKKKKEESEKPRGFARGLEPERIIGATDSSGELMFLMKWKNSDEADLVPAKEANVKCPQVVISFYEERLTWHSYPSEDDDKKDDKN
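HP1-beta protein (50 nM final) preincubated 30 min at room temperature with biotinylated H3(1-18)K9me3 peptide (50 nM) in PBS pH 7.4, 0.01% Tween-20, then compound added for 30 min. AlphaScreen streptavidin donor/nickel chelate acceptor beads (10 ug/mL final), 30 min dark, luminescence read.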
G9a inh = qHTS Assay for Inhibitors of Histone Lysine Methyltransferase G9a; Histone-lysine N-methyltransferase EHMT2 (Homo sapiens), Q96KQ7; G9a H3K9 monomethylation, AlphaScreen, 2 h; actives 8.8% (n = 350,000); AID 504332, 2011; Potency, µM (top dose mostly 102 µM), inactives show top-dose activity, negative = inhibition, actives largely listed as inhibitors; further: on the % scale 0 is the no-effect control and ±100 the full control effect; nearly all actives have a fitted effect of over 75% in size
Target sequence (Q96KQ7 913-1193 limits assumed): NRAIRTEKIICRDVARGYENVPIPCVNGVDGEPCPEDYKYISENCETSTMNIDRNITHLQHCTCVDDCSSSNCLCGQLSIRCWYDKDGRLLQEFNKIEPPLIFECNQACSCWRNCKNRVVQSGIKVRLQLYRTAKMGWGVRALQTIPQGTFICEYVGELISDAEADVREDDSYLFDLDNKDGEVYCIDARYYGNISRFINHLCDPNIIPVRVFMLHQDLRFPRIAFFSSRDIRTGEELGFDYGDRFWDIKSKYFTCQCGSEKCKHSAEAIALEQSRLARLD
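AlphaScreen read-out: biotin-H3K9 peptide (500 nM) methylation by 20 nM enzyme with 20 uM SAM, 2 h at room temperature after 15 min compound preincubation; anti-monomethyl H3K9 antibody plus donor/acceptor beads, 10 min dark.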
PLK1 PBD block = qHTS for Inhibitors of PLK1-PDB (polo-like kinase 1 - polo-box domain): Primary Screen. actives 2.8% (n = 360,000). Potency, µM, for inactives: max response, negative = inhibition, actives largely listed as inhibitors. Plk1 PBD binding of FITC phosphopeptide, fluorescence polarization. AID 720504, 2013; further: series mostly up to about 57 µM; on the % scale 0 is the no-effect control and ±100 the full control effect; nearly all actives have a fitted effect of over 65% in size
An asterisk follows results filed as active; u = inconclusive; x = no result shown; [ ] = dose if it differs, or a comment. The call rests on the fitted dose curve; in most records, active means well fitted curve in the direction sought with a large enough effect; inconclusive means small, poorly fitted or top-dose-only effect, or another doubt; inactive means no such curve, though single readings can be large; an effect the other way counts as inactive or inconclusive. Potency means the concentration at half of the fitted maximal effect.

SMILES	JMJD2A Tudor inh	12-LOX inh	BAZ2B inh	HP1b binding inh	G9a inh	PLK1 PBD block
O=C(/C=C/c1ccco1)NCC1OCCc2ccccc21 (stereo not drawn)	50µM*	45µM*	45µM*	32µM*	5%[12.7 µM]	u
CC(C)NC(=O)COc1ccc(/C=N/NS(=O)(=O)c2ccccc2)cc1	1%	249%	4%	34%	u	-6%
COC(=O)[C@@]1(Cc2ccc(F)cc2)[C@H]2c3cc(C(=O)N(C)C)n(CCc4ccc(OC)c(Br)c4)c3C[C@H]2CN1C(=O)c1ccccc1	u	-3%	u	1%	25µM*	-11%
CCCCC(=O)NC(c1ccc(OC)cc1)c1ccc2cccnc2c1O (stereo not drawn)	x	u	x	x	x	-1%
Cn1ccc2c(N3CCCCC3)cc3c(c21)C1CCC3C1 (stereo not drawn)	x	u	x	x	x	1%
Cn1cccc1CC(=O)N/N=C\c1cccs1	-22%	32%	50µM*	6%	x	-12%
CN1CCN([C@@H]2CS(=O)(=O)N[C@H]2COCc2ccccc2)CC1	x	-5%	x	x	x	-4%
CN(C)C(=S)c1ccc(N(C)C)cc1	-22%	u	u	u	7.9µM*	27µM*
COC(=O)c1ccc(NC(=S)NC(=O)C2CCC2)cc1	-6%	u	-6%	47%	79µM*	-9%
CCOc1ccc(NC(=O)CSc2nnc(-c3ccccc3)n2N)cc1	-24%	0%	49%	43%	-2%[59 µM]	-15%
Cc1ccccc1C(=O)NC(=S)NCC(=O)c1ccccc1	0%	-25%	8%	5%	-5%	-2%
O=C1/C(=C/c2ccccc2O)SC(=S)N1Cc1cccnc1	-23%	u	6%	2%	u	u
COc1ccc(/C=C/C(=O)c2c(O)c(OC)c3occc3c2OC)cc1	u	-2%	u	-19%	u	-7%
COCCN(CCOC)S(=O)(=O)c1ccc(Cl)nc1	-23%	2%	4%	4%	0%[59 µM]	21µM*
CC(=O)C(Cl)C(=O)Nc1ccccc1 (stereo not drawn)	-3%	-16%	-3%	62%	45µM*	2.7µM*
COc1cc(C2C(C(C)=O)=C(O)C(=O)N2c2ccc(Br)cn2)ccc1O (stereo not drawn)	89µM*	u	u	-1%	2%[0.0925 µM]	-11%
Cc1ccc(C)c(OC(C)C(=O)Nc2ccc(S(=O)(=O)Nc3nccs3)cc2)c1 (stereo not drawn)	-33%	u	-28%	u	11µM*	-18%
Cc1nc(C)c(C(=O)N2CCCC(N(C)C)CC2)s1 (stereo not drawn)	x	34%	x	x	x	x
CN(C)c1ccc(-c2nc3ccc(Cl)cn3c2Nc2ccc3c(c2)OCCO3)cc1	u	5.6µM*	x	u	u	x
CCOc1cc(C2c3c(oc4ccc(F)cc4c3=O)C(=O)N2Cc2ccc(C)cc2)ccc1O (stereo not drawn)	2%	u	30%	38%	58%[59 µM]	x
CSc1cccc(NC(=S)N2CCC(N(C)C3CCCCC3)CC2)c1	-15%	-6%	-20%	4%	50µM*	0%
Cc1ccc(S(=O)(=O)NCc2ccco2)cc1C(N)=O	25µM*	2%	-6%	-9%	-15%	27µM*
Nc1nc(CSc2nnnn2-c2ccc(Cl)cc2)nc(N2CCOCC2)n1	-16%	-82%	-2%	9%	17%	-4%
CN1CCC(=C(c2ccc(Cl)cc2)c2ccccn2)CC1	-1%	0%	-7%	34%	31%[0.501 µM]	-6%
COc1ccc(S(=O)(=O)NCCc2csc3nc(-c4ccccc4)nn23)cc1OC	-10%	-20%	-10%	19%	0%[59 µM]	x
SMILES	JMJD2A Tudor inh	12-LOX inh	BAZ2B inh	HP1b binding inh	G9a inh	PLK1 PBD block
COc1ccc(N2CCN(S(=O)(=O)CCNC(=O)c3ccc(Br)o3)CC2)cc1	-17%	3%	-6%	25%	79µM*	-2%
O=C1c2ccccc2C(=O)N1Cc1cc(-c2ccccc2)no1	4%	3%	6%	37%	23%[59 µM]	4%
O=C(OCC(=O)N1CCCc2ccccc21)c1ccc(S(=O)(=O)C(F)F)cc1	-21%	-7%	8%	10%	50µM*	-2%
Cn1nnc(NC(=S)NC(=O)c2cccc3ccccc23)n1	2.8µM*	0.63µM*	-38%	-17%[57 µM]	7.9µM*	-23%
Cc1ccc(OCC(=O)N(Cc2ccc(N(C)C)cc2)C2CCS(=O)(=O)C2)cc1 (stereo not drawn)	u	0%	u	-15%	40µM*	-9%
CCOC(=O)NC1(Nc2cccc(Cl)c2)Oc2ccccc2O1	40µM*	45µM*	3%	u	2µM*	-4%
CN(C)Cc1ccccc1CNC(=O)c1nccnc1N	x	34%	x	x	x	x
O=C(CSc1ncn[nH]1)N1N=C(c2ccc(Cl)cc2)CC1c1ccco1 (stereo not drawn)	-29%	1%	14%	27%	u	-3%
CCCOc1ccc(S(=O)(=O)N2CCOCC2)cc1[N+](=O)[O-]	89µM*	28%	-15%	-7%	0%[59 µM]	0%
CC(=O)c1ccc(OCc2coc(-c3cccc(F)c3)n2)cc1	x	45µM*	x	x	x	x
Oc1c(Cl)c(Cl)c2ncccc2c1Cl	u	-27%	x	u	x	-6%
NS(=O)(=O)c1ccc(CCNc2ncnc3c2cnn3-c2cccc(Cl)c2)cc1	-29%	u	-9%	14%	-2%[59 µM]	x
O=C(c1coc(=O)c(Br)c1)N1CCC(C(O)(c2ccccc2)c2ccccc2)CC1	-5%	-7%	-10%	11%	-23%	3%
Cn1cnnc1SCC(=O)c1ccc(O)c(O)c1	-8%	1%	u	18%	7.1µM*	2%
COC(=O)C1=C(C)N(Cc2ccccc2)C(=O)N[C@H]1c1ccc(Br)cc1	-4%	11%	3%	81%	30%[59 µM]	0%
Cc1cc(C(=O)NCCCn2ccnc2)sc1-c1ccccc1	u	-5%	50µM*	-4%	u	-25%

Source: PubChem (National Center for Advancing Translational Sciences (NCATS))
